Laboratory results: publication PMC5540273 (PLoS ONE, 2017)

test system: CDKL5; details: concentration: 1 μM,replicates: in singlicate; n = 1
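Also: KINOMEscan kinase panel screen.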

Point of comparison: `CN(c1ccc2c(c1)nc(NCc1ccc(F)cc1)n2C)c1ccnc(Nc2ccc(CS(C)(=O)=O)cc2)n1.Cl` [GW813244], “%Inh” value 0%. Against it:
- COC(=O)Nc1nc2cc(Oc3ccc(NC(=O)Nc4cc(C(F)(F)F)ccc4Cl)cc3)ccc2[nH]1.Cl [GW697465] — the same, 0%
- O=C(Nc1n[nH]c2cc(-c3ccco3)ccc12)C1CC1 [SB-737447] — the same, 0%
- Cc1cccc2c(-c3ccncc3)c(-c3ccc(F)cc3)nn12.Cl [GW461487] — the same, 0%
- CN1CCN(CCNc2nc3cc(Oc4ccc(NC(=O)Nc5cc(C(F)(F)F)ccc5F)cc4)ccc3[nH]2)CC1.Cl.Cl [GW768504] — the same, 0%
- c1ccc(Oc2ccc(Nc3ccnc4ccc(-c5ccccn5)cc34)cc2)cc1 [GW407034] — higher, 14%
- CC(=O)Nc1nc2cnc(Nc3cc(NC(=O)c4cccc(CC(C)(C)C#N)c4)ccc3C)nc2s1 — the same, 0%
- O=C(NCC1CC1)c1ccc(-c2cc(C(=O)NC3CC3)ccc2F)cc1 [GW810445] — the same, 0%
- Cc1ccc(CC(=O)N2CCc3cc(-c4cn(C)c5ncnc(N)c45)ccc32)cc1 [GSK2634758] — the same, 0%
- CSc1nccc(-c2c(-c3ccc(F)cc3)ncn2CCCN2CCOCC2)n1.Cl [SB-217146] — higher, 11%
- O=C(Nc1ccccc1)c1cccc(Oc2ccc3nccn3n2)c1 — the same, 0%
- COc1cccc(C2=C(Nc3cccc(Cl)c3)C(=O)NC2=O)c1 [SB-341556] — the same, 0%
- Cn1ccc2ncnc(Oc3ccc(NC(=O)Nc4cccc(C(F)(F)F)c4)c(Cl)c3)c21 — the same, 0%
- Cc1ccn2nc(-c3ccc(F)cc3)c(-c3ccncc3)c2c1.Cl [GW457859] — the same, 0%
- CCCC(=O)Nc1n[nH]c2ncccc12 [SB-601436] — the same, 0%
- Cn1ccc2ncnc(Oc3ccc(NC(=O)Nc4cccc(C(F)(F)F)c4)c(F)c3)c21 — the same, 0%
- C[C@@H]1CNc2c(sc3ccc4nc(-c5ccc(O)cc5)ccc4c23)C(=O)N1 — the same, 0%
- N#Cc1cccc(C(=O)NC2CCN(c3ccnc(Nc4ccc(F)cc4)n3)C2)c1 (centres unmarked) [GSK1379708] — higher, 6%
- Nc1nccc(-c2ccc3c(N)n[nH]c3c2)n1 [GSK1034945] — the same, 0%
- COc1cccc(CNC(=O)NC2CCN(c3ccnc(Nc4cc(OC)c(OC)c(OC)c4)n3)C2)c1 (centres unmarked) [GSK1379765] — the same, 0%
- COc1cc2c(Nc3ccc(NC(=O)c4ccccc4)cc3)ncnc2cc1OCCCN1CCOCC1 [GSK301329] — the same, 0%
- CC(=O)Nc1ccc(-c2cc3ncnc(SCC(=O)O)c3s2)cc1 — higher, 18%
- CCn1c(-c2nonc2N)nc2cncc(Br)c21 [SB-738004] — the same, 0%
- CCOC(=O)N1CCC(n2cnc(-c3ccc(F)cc3)c2-c2ccnc(N)n2)CC1 [SB-219952] — higher, 13%
- NC(=O)Nc1sc(-c2ccc(F)cc2)cc1C(N)=O [GW789449] — the same, 0%
- COc1cc2ncn(-c3cc(OCC4CCCCC4)c(C(N)=O)s3)c2cc1OC [GSK204559] — the same, 0%
- Cl.Cl.NC[C@H](CC1CCCCC1)NC(=O)c1ccc(-c2ccnc3[nH]ccc23)s1 [GSK1581428] — higher, 44%
- Cc1n[nH]c2cc(Nc3ccnc(Nc4cccc(CN5CCOCC5)c4)n3)ccc12 [GW682569] — the same, 0%
- Cc1ccc(Nc2ccnc(Nc3ccc4c(c3)CS(=O)(=O)C4)n2)cc1O.Cl [GW579362] — the same, 0%
- Cc1ccc2c(-c3ccnc(Nc4ccc(C(F)(F)F)cc4)n3)cnn2n1 [GW819776] — higher, 61%
- CS(=O)(=O)c1cccc(CNc2nc(Nc3ccc4c(c3)[C@@H]3C[C@@H]4CNC3=O)ncc2C(F)(F)F)c1 — the same, 0%
- Cl.c1ccc(Oc2ccc(Nc3ccnc4cc(-c5ccc(CN6CCNCC6)o5)ccc34)cc2)nc1 [GW567142] — the same, 0%
- CS(=O)c1ccc(-c2coc3ccc(-c4n[nH]c(=O)o4)cc23)cc1 (centres unmarked) — the same, 0%
- Cn1ccc2ncnc(Oc3ccc(NC(=O)Nc4ccnc(C(F)(F)F)c4)c(Cl)c3)c21 — higher, 19%
- C[C@@H]1CCN(C(=O)N2CCCC2)C[C@@H]1N(C)c1ncnc2[nH]ccc12 — higher, 5%
- CCn1c(-c2nonc2N)nc2cncc(CNC3CCNCC3)c21.Cl [SB-747651] — the same, 0%
- Cc1cccc(-c2nc(Nc3ccncc3)c3sccc3n2)n1 [GW869641] — higher, 31%

test system: CHEK1; details: concentration: 1 μM,replicates: in singlicate; n = 1

Point of comparison: `CSc1nccc(-c2c(-c3ccc(F)cc3)ncn2CCCN2CCOCC2)n1.Cl` [SB-217146], “%Inh” value 0%. Against it:
- COC(=O)Nc1nc2cc(Oc3ccc(NC(=O)Nc4cc(C(F)(F)F)ccc4Cl)cc3)ccc2[nH]1.Cl [GW697465] — the same, 0%
- O=C(Nc1n[nH]c2cc(-c3ccco3)ccc12)C1CC1 [SB-737447] — the same, 0%
- Cc1cccc2c(-c3ccncc3)c(-c3ccc(F)cc3)nn12.Cl [GW461487] — the same, 0%
- CN1CCN(CCNc2nc3cc(Oc4ccc(NC(=O)Nc5cc(C(F)(F)F)ccc5F)cc4)ccc3[nH]2)CC1.Cl.Cl [GW768504] — the same, 0%
- c1ccc(Oc2ccc(Nc3ccnc4ccc(-c5ccccn5)cc34)cc2)cc1 [GW407034] — higher, 26%
- CC(=O)Nc1nc2cnc(Nc3cc(NC(=O)c4cccc(CC(C)(C)C#N)c4)ccc3C)nc2s1 — the same, 0%
- O=C(NCC1CC1)c1ccc(-c2cc(C(=O)NC3CC3)ccc2F)cc1 [GW810445] — the same, 0%
- Cc1ccc(CC(=O)N2CCc3cc(-c4cn(C)c5ncnc(N)c45)ccc32)cc1 [GSK2634758] — higher, 1%
- O=C(Nc1ccccc1)c1cccc(Oc2ccc3nccn3n2)c1 — the same, 0%
- COc1cccc(C2=C(Nc3cccc(Cl)c3)C(=O)NC2=O)c1 [SB-341556] — higher, 14%
- Cn1ccc2ncnc(Oc3ccc(NC(=O)Nc4cccc(C(F)(F)F)c4)c(Cl)c3)c21 — the same, 0%
- Cc1ccn2nc(-c3ccc(F)cc3)c(-c3ccncc3)c2c1.Cl [GW457859] — the same, 0%
- CCCC(=O)Nc1n[nH]c2ncccc12 [SB-601436] — the same, 0%
- Cn1ccc2ncnc(Oc3ccc(NC(=O)Nc4cccc(C(F)(F)F)c4)c(F)c3)c21 — the same, 0%
- C[C@@H]1CNc2c(sc3ccc4nc(-c5ccc(O)cc5)ccc4c23)C(=O)N1 — the same, 0%
- N#Cc1cccc(C(=O)NC2CCN(c3ccnc(Nc4ccc(F)cc4)n3)C2)c1 (centres unmarked) [GSK1379708] — the same, 0%
- Nc1nccc(-c2ccc3c(N)n[nH]c3c2)n1 [GSK1034945] — the same, 0%
- COc1cccc(CNC(=O)NC2CCN(c3ccnc(Nc4cc(OC)c(OC)c(OC)c4)n3)C2)c1 (centres unmarked) [GSK1379765] — the same, 0%
- COc1cc2c(Nc3ccc(NC(=O)c4ccccc4)cc3)ncnc2cc1OCCCN1CCOCC1 [GSK301329] — the same, 0%
- CC(=O)Nc1ccc(-c2cc3ncnc(SCC(=O)O)c3s2)cc1 — higher, 1%
- CCn1c(-c2nonc2N)nc2cncc(Br)c21 [SB-738004] — the same, 0%
- CCOC(=O)N1CCC(n2cnc(-c3ccc(F)cc3)c2-c2ccnc(N)n2)CC1 [SB-219952] — the same, 0%
- NC(=O)Nc1sc(-c2ccc(F)cc2)cc1C(N)=O [GW789449] — the same, 0%
- COc1cc2ncn(-c3cc(OCC4CCCCC4)c(C(N)=O)s3)c2cc1OC [GSK204559] — the same, 0%
- Cl.Cl.NC[C@H](CC1CCCCC1)NC(=O)c1ccc(-c2ccnc3[nH]ccc23)s1 [GSK1581428] — higher, 96.8%
- Cc1n[nH]c2cc(Nc3ccnc(Nc4cccc(CN5CCOCC5)c4)n3)ccc12 [GW682569] — the same, 0%
- Cc1ccc(Nc2ccnc(Nc3ccc4c(c3)CS(=O)(=O)C4)n2)cc1O.Cl [GW579362] — the same, 0%
- Cc1ccc2c(-c3ccnc(Nc4ccc(C(F)(F)F)cc4)n3)cnn2n1 [GW819776] — the same, 0%
- CS(=O)(=O)c1cccc(CNc2nc(Nc3ccc4c(c3)[C@@H]3C[C@@H]4CNC3=O)ncc2C(F)(F)F)c1 — the same, 0%
- Cl.c1ccc(Oc2ccc(Nc3ccnc4cc(-c5ccc(CN6CCNCC6)o5)ccc34)cc2)nc1 [GW567142] — higher, 5%
- CN(c1ccc2c(c1)nc(NCc1ccc(F)cc1)n2C)c1ccnc(Nc2ccc(CS(C)(=O)=O)cc2)n1.Cl [GW813244] — the same, 0%
- CS(=O)c1ccc(-c2coc3ccc(-c4n[nH]c(=O)o4)cc23)cc1 (centres unmarked) — the same, 0%
- Cn1ccc2ncnc(Oc3ccc(NC(=O)Nc4ccnc(C(F)(F)F)c4)c(Cl)c3)c21 — the same, 0%
- C[C@@H]1CCN(C(=O)N2CCCC2)C[C@@H]1N(C)c1ncnc2[nH]ccc12 — higher, 9%
- CCn1c(-c2nonc2N)nc2cncc(CNC3CCNCC3)c21.Cl [SB-747651] — higher, 48%
- Cc1cccc(-c2nc(Nc3ccncc3)c3sccc3n2)n1 [GW869641] — the same, 0%
